In the library only some 10% were active in any assay of this set; here they are far more common.
PLK1 PBD inh – qHTS for Inhibitors of PLK1-PDB (polo-like kinase 1 - polo-box domain): Primary Screen; Serine/threonine-protein kinase PLK1 (Homo sapiens), P53350; Plk1 PBD binding of FITC phosphopeptide, fluorescence polarization; Potency, µM, most hits filed as inhibitors; 360,000 tested, 2.8% active; AID 720504, 2013; further: series mostly up to about 57 µM; nearly all actives have a fitted effect of over 65% in size
VDR inh – Inhibitors of the vitamin D receptor (VDR): qHTS; 400,000 tested, 0.93% active; VDR-SRC2-3 peptide fluorescence polarization, 2 h; Vitamin D3 receptor (Homo sapiens), P11473; Potency, µM, hits mostly inhibitors; AID 504847, 2011
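Signal is fluorescence polarization, reporting how far test compounds block the interaction of VDR with the SRC2-3 coregulator peptide after a 2 h room-temperature incubation.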
G9a inh – qHTS Assay for Inhibitors of Histone Lysine Methyltransferase G9a; AID 504332, 2011; Histone-lysine N-methyltransferase EHMT2 (Homo sapiens), Q96KQ7; G9a H3K9 monomethylation, AlphaScreen, 2 h; Potency, µM (titrated, usually from 102 µM), most hits filed as inhibitors; 350,000 tested, 8.8% active; further: nearly all actives have a fitted effect of over 75% in size
Target sequence (Q96KQ7 913-1193 limits assumed): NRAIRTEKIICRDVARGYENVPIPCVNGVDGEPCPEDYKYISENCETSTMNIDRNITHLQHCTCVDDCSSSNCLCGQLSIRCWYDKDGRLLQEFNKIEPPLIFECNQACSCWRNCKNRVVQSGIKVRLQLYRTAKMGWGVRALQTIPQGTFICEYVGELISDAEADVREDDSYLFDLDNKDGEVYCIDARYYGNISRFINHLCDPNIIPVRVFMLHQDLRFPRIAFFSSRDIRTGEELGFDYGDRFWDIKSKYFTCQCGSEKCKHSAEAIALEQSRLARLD
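AlphaScreen read-out: biotin-H3K9 peptide (500 nM) methylation by 20 nM enzyme with 20 uM SAM, 2 h at room temperature after 15 min compound preincubation; anti-monomethyl H3K9 antibody plus donor/acceptor beads, 10 min dark.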
Mm-Cpn inhibitor – Inhibitors of TCP-1 ring complex (TRiC) of Methanococcus maripaludis (MmCpn): qHTS. purified Mm-Cpn ATPase, ADP Transcreener TR-FRET. Potency, µM (series often up to 76.9 µM), hits mostly inhibitors. 330,000 tested, 0.031% active; further: nearly all actives have a fitted effect of over 80% in size
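Purified archaeal chaperonin (25 nM final) was preincubated with compound for 10 min at 37°C, then ATP (10 uM final) was added for 30 min at 37°C in Tris pH 7.4/KCl/MgCl2/DTT buffer. ADP was quantified by HTRF Transcreener TR-FRET.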
CCT modulator – High-Throughput Screening for Modulators of Cytosolic Chaperonin Activity; purified chaperonin ATPase assay, HTRF ADP detection, 30 min; activity change, % (test concentration not listed), hits read low; 360,000 tested, 0.3% active; in the data active means activity change below about -30%
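ATPase activity: ADP formed was measured by HTRF Transcreener (665/615 nm ratio) after 30 min at 37 deg C with 10 uM ATP. Compounds screened at one 76 uM concentration against 40 or 20 nM TRiC in Tris pH 7.4/KCl/MgCl2/DTT buffer.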
Sfp inh – qHTS Assay for Inhibitors of Bacillus subtilis Sfp phosphopantetheinyl transferase (PPTase) | 4'-phosphopantetheinyl transferase ffp (Bacillus subtilis), Q9F4F7 | Biochemical Sfp PPTase activity, qHTS | Potency, µM, hits mostly inhibitors | 310,000 tested, 3.5% active | AID 1490, 2009;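 further: the enzyme is Sfp with the accession as filed and its product quenches rhodamine fluorescence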
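Fluorescence-quenching assay with 15 nM Sfp, 5 uM rhodamine-CoA and 12.5 uM BHQ-2-labelled ybbR peptide in pH 7.6 Hepes/MgCl2 buffer. Enzyme was pre-incubated with compound for 15 min at room temperature. Rate was taken from the 30-min fluorescence change (525/598 nm).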
Large screens that a line does not name were inactive. Unless noted, the call rests on the fitted dose curve; in most records, active means well fitted curve in the direction sought with a large enough effect; inconclusive means small, poorly fitted or top-dose-only effect, or another doubt; inactive means no such curve, though single readings can be large; an effect the other way counts as inactive or inconclusive.

C[C@]12CCC(=O)C=C1CC[C@@H]1C2[C@@H](O)C[C@@]2(C)[C@H]1CC[C@]2(O)C(=O)CO (some centres not stated)	none (no result: PLK1 PBD inh, Mm-Cpn inhibitor, CCT modulator)
CC1(C)C(N(O)C(=O)Nc2ccc(Cl)cc2)N(c2ccc(Cl)cc2)C(=O)N1CC(=O)NN (configuration not stated)	Sfp inh 100µM
O=c1[nH]c(N2CCCCC2)nc2ncn(Cc3ccccc3)c12	PLK1 PBD inh 27µM, VDR inh inconclusive
CCOc1ccc(C(=O)NCCc2sc3nc(-c4ccc(Cl)cc4)nn3c2C)cc1OCC	none (no result: PLK1 PBD inh, Mm-Cpn inhibitor, CCT modulator, Sfp inh)
COc1cc(C=C2C(=O)c3ccccc3C2=O)ccc1O	none
COc1ccc(NC2CCCN(C(=O)CCN3CCCO3)C2)cc1 (configuration not stated)	G9a inh inconclusive
O=C(CN1C(=O)COc2ccc(S(=O)(=O)N3CCOCC3)cc21)N1CCN(c2ccccc2)CC1	none (no result: PLK1 PBD inh, Mm-Cpn inhibitor, CCT modulator, Sfp inh)
Oc1ccc(N=Cc2ccc(-c3cccs3)s2)cc1	VDR inh 79.4µM, G9a inh inconclusive, Sfp inh 31.6µM
CC(=C/c1ccccc1)/C=N/n1c(-c2ccncc2)n[nH]c1=S	none
O=C(O)CCn1c2ccccc2c2nc3ccccc3nc21	none (no result: G9a inh)
Cc1cc(Nc2ccccc2O)nc(C)n1	none (no result: PLK1 PBD inh, Mm-Cpn inhibitor, CCT modulator, Sfp inh)
O=[N+]([O-])c1ccc(/C=N/Nc2nc(N3CCCCCC3)nc(N3CCCCCC3)n2)o1	G9a inh 10µM
O=C(Nc1cccc(Cl)c1)c1cc(N=Nc2ccc([N+](=O)[O-])cc2Cl)ccc1O	PLK1 PBD inh inconclusive, G9a inh 2.8µM
CC(OC(=O)/C=C/c1ccc(Br)cc1)C(=O)N1CCOCC1 (configuration not stated)	none (no result: Sfp inh)
O=C(CSc1ncc2c(n1)-c1cc(Cl)ccc1N(Cc1ccccc1F)S2(=O)=O)Nc1cccc(C(F)(F)F)c1	none (no result: PLK1 PBD inh, Mm-Cpn inhibitor, CCT modulator, Sfp inh)
O=C(Nc1ccc(C(=O)O)cc1)/C(=C\C=C\c1ccccc1)NC(=O)c1cccc(Br)c1	PLK1 PBD inh inconclusive, G9a inh 40µM
Cc1sc(NC(=O)C2CCCC2)c(C#N)c1C	PLK1 PBD inh 26.7µM, VDR inh inconclusive, G9a inh 7.08µM, Sfp inh inconclusive
O=c1cc(CSc2ncn[nH]2)[nH]c2c(Cl)cccc12	none (no result: PLK1 PBD inh, Mm-Cpn inhibitor, CCT modulator, Sfp inh)
Cc1occc1C(=O)/C(C#N)=C/c1ccc(O)c(Br)c1	VDR inh inconclusive, G9a inh 50µM
Cc1ccc(CNC(=O)Cn2ccc3cc(S(=O)(=O)N4CCCC4)ccc32)o1	G9a inh inconclusive, Sfp inh 50.1µM
COc1ccc(CNC(=O)c2ccc(-c3nc(CSc4ccc(C)cc4)c(C)o3)cc2)c(OC)c1	none (no result: PLK1 PBD inh, Mm-Cpn inhibitor, CCT modulator, Sfp inh)
CC1CC1C(=O)OCC(=O)NCc1ccc(Cl)cc1 (configuration not stated)	none
COc1ccc(C)cc1NC(=O)c1cc2c(=O)n3cccc(C)c3nc2s1	none (no result: PLK1 PBD inh, Mm-Cpn inhibitor, CCT modulator, Sfp inh)
COc1ccc(S(=O)(=O)N2CCOCC2)cc1N=Nc1sc(N)nc1-c1ccccc1	G9a inh 14µM
O=C(CCc1nnc(Cc2c[nH]c3ccccc23)o1)NC1CCCC1	none
Cc1ccc(NC(=O)CN(C)C(=O)c2ccc(Cl)c([N+](=O)[O-])c2)cc1	G9a inh 22µM
Cn1c(CCc2nc3ccccc3[nH]2)nnc1SCC#N	PLK1 PBD inh 19µM
CC(=O)Nc1cccc(NC(=O)CN2C(=O)CCSc3ccccc32)c1	none (no result: PLK1 PBD inh, Mm-Cpn inhibitor, CCT modulator, Sfp inh)
C=C(CC[C@@H](C)[C@H]1CCC2[C@]1(C)CC[C@]13C[C@@]14CCC(OC(=O)/C=C/c1ccc(O)c(OC)c1)C(C)(C)[C@@H]4CC[C@@]23C)C(C)C (some centres not stated)	none (no result: PLK1 PBD inh, Mm-Cpn inhibitor, CCT modulator)
NC(=O)c1cc[n+](CC2=C(C(=O)O)N3C(=O)[C@@H](NC(=O)[C@H](c4ccccc4)S(=O)(=O)[O-])[C@@H]3SC2)cc1	VDR inh inconclusive, G9a inh 5.62µM, Sfp inh inconclusive (no result: PLK1 PBD inh, Mm-Cpn inhibitor, CCT modulator)
Cc1ccnc(OC(C(=O)O)C(OCc2ccccc2)(c2ccc(F)cc2)c2ccc(F)cc2)n1 (configuration not stated)	PLK1 PBD inh 26.7µM, VDR inh inconclusive
O=C(NCc1ccco1)/C(=C/c1ccc(C(F)(F)F)cc1)c1nc2ccccc2[nH]1	G9a inh 16µM, Sfp inh inconclusive
COc1cc(NC(=O)CCN2CCN(c3ccccc3)CC2)cc(OC)c1	none (no result: PLK1 PBD inh, Mm-Cpn inhibitor, CCT modulator, Sfp inh)
